# KDM5B inhibitor: Primary screen for KDM5B Histone Demethylases FDH-coupled qHTS; Lysine-specific demethylase 5B (Homo sapiens), Q9UGL1; KDM5B demethylase, FDH-coupled NADH fluorescence (FDH is formaldehyde dehydrogenase); Potency, µM (series often up to 57.7 µM), usual class: inhibitors; actives 2.6% (n = 220,000); AID 1347165, 2019; active means well fitted inhibition curve with a large enough effect; further: 0% is about no effect; nearly all actives have a fitted effect of over 70% in size
# Target sequence (Q9UGL1 whole entry, looked up): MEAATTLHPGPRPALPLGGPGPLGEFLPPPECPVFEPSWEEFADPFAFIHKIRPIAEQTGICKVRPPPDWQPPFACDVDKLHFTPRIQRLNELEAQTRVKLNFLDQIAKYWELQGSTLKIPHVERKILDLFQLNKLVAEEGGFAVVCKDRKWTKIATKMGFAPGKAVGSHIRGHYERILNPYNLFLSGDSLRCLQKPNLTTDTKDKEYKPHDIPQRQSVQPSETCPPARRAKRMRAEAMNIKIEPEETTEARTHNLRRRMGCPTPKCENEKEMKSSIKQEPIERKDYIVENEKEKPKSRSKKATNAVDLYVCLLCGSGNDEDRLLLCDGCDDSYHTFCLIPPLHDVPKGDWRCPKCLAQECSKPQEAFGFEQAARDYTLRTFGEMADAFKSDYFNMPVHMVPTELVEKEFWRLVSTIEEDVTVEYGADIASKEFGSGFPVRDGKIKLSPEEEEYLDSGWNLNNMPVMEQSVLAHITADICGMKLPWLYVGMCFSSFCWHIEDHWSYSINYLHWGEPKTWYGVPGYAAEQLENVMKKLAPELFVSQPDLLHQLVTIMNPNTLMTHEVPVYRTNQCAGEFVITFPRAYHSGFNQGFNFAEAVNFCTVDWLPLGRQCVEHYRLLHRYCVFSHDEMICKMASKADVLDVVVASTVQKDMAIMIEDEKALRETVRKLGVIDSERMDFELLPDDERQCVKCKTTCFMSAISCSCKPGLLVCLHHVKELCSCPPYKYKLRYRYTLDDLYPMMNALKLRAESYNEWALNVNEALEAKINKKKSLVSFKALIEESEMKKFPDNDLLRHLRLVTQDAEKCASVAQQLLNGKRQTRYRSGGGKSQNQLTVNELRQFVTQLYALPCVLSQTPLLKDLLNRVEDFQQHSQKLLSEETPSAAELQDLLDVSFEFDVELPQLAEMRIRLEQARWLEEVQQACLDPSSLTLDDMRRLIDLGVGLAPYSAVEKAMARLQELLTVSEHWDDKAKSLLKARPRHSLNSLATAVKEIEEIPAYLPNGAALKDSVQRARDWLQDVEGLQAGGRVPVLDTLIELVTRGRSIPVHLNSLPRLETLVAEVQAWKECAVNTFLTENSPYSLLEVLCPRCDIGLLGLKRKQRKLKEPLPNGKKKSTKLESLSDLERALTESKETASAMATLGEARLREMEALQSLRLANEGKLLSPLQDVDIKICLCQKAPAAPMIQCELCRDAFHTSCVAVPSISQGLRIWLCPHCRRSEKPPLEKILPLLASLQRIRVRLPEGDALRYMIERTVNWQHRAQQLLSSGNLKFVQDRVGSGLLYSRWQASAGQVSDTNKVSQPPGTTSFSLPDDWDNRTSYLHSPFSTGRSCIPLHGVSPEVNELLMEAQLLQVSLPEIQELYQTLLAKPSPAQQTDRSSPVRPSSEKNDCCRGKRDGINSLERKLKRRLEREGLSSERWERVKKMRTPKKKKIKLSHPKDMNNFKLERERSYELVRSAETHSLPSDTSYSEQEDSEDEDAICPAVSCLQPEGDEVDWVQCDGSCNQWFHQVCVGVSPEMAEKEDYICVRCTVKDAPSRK
#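 Measured: NADH fluorescence change, 30 min, RT. System: KDM5BΔAP 200 nM final, H3K4me3 peptide, α-KG, Fe(II), ascorbate, NAD⁺ plus FDH, pH 7.5 HEPES. Compounds: titrated, 10 min pre-incubation with enzyme.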
# * marks the source's active call; other numbers are inactive results; i = inactive. This is one part of a sample in which hits are shown more often than they occur. Potency means the concentration at half of the fitted maximal effect.
SMILES,KDM5B inhibitor
CCN1CCC(c2nc3ccc(C)cc3c(=O)[nH]2)CC1,i
Cc1noc(C)c1-c1cc2cc(C(C)C)oc2c(N(C)CCN(C)C)n1,i
O=S(=O)(NC[C@H]1O[C@@H](CO)[C@@H](O)[C@H]1N1CCN(c2ccccn2)CC1)c1ccc(Cl)cc1,28µM*
CCOc1cccc(C(=O)N(Cc2ccc(F)cc2)c2ccccn2)c1,i
C=CCC1(CC=C)CCCCN1,i
CCCN(C)C(=O)c1cc(-c2ccncc2)cn1Cc1ccccc1C,i
O=C(Nc1ccccc1)c1cccnc1NCc1ccccc1,i
CCc1cccc(N2C(=O)CS(=O)(=O)C23C(=O)N(Cc2ccc(Cl)cc2)c2ccccc23)c1 (stereo unspecified),i
Cc1cc2oc(=O)cc(CN3CCC(C(=O)N(C)C)CC3)c2cc1C(C)C,i
CC1=C[C@@H](CN2CCC(CO)CC2)[C@H](C(C)C)C[C@H]1Cc1nnc(-c2ccncc2)o1,i
COc1ccc(NC(=O)c2ccc(Cn3ccn4nc5c(c4c3=O)CCCC5)cc2)cc1,i
O=C(Nc1ccc(Cl)c(S(=O)(=O)N2CCCC2)c1)C1CC(=O)N(CCc2ccccc2)C1 (stereo unspecified),i
CC1=C(C)CC(C(=O)N2CCN(CCc3ccccc3)CC2)C(C(=O)O)C1 (stereo unspecified),i
CCc1nc2c(c(-c3ccc(OC)cc3)n1)CCN([S+](=O)([O-])c1cccc(OC)c1)CC2,i
CCC(C)NC(=O)Cc1c(C)nc2ccccc2c1C (stereo unspecified),i
COc1ccc(C2=NN(C(=O)c3cccs3)C(c3ccc4nccnc4c3)C2)cc1OC (stereo unspecified),i
Cc1cc(C(=O)Nc2ccc(F)cc2C)cs1,i
CCCc1noc(-c2cccn3c(CNC(=O)c4ccc5cc[nH]c5c4)nnc23)n1,i
O=C(NCc1cccs1)c1nc(-c2ccc(F)cc2)c2cnccn12,40µM*
COC[C@@H]1CN(Cc2cn(C)nc2C)C[C@H]1c1ccncc1,i
CCc1nc2c(=O)n(CC(=O)NCc3ccco3)nc(C)c2s1,i
O=C(OCc1cc(=O)n2nc(-c3cccs3)sc2n1)c1cccc(Cl)c1,i
COC(=O)[C@@H]1Cc2c([nH]c3ccccc23)[C@H]2C[C@@H](NCCNC(C)=O)C[C@@H](c3ccccc3)N21,8.9µM*
CC(c1nnc(SCC(=O)Nc2ccc(C#N)cc2)n1C)N1C(=O)COc2ccccc21 (stereo unspecified),i
CCOc1ccc(NC(=O)C(C)O)c(N)c1 (stereo unspecified),i
SMILES,KDM5B inhibitor
COc1ccc(C(C)=O)cc1CN1CCC(CN(C)Cc2ccccc2)CC1,i
Cc1ccc2cc(C(=O)NCc3ccc(N4CCC(C)CC4)nc3)c(C)nc2c1,i
CCn1ncc(Cl)c1CNC(=O)C1CCCN(S(=O)(=O)c2cnn(C)c2C)C1 (stereo unspecified),i
Cc1ccc(C(=O)N2CCCN(c3cc(-c4ccc(Cl)cc4)[nH]n3)CC2)s1,i
O=C(COc1ccccc1)N1CCN(C(=O)c2nnn3c2COC(c2ccc(Cl)cc2)C3)CC1 (stereo unspecified),i
CSc1cccc(NC(=O)CCc2ncc(-c3ccc(F)cc3F)o2)c1,i
COc1ccc(-c2nccn3cc(C(=O)NCCc4ccccn4)nc23)cc1,25µM*
Cc1cccc2[nH]c(CNC(=O)C3CCC(=O)N(CC4CCCCC4)C3)nc12 (stereo unspecified),i
O=C(CSCc1cccc(F)c1)NCc1ccccc1,i
COc1ccc2c(C)c(CC(=O)Nc3nnc(C(C)(C)C)s3)c(=O)oc2c1OC,i
COCCn1c(=O)c2c(n1Cc1ccccc1)CN(Cc1ccccc1O)CC2,i
CC1(C(=O)NCc2ccco2)CN(Cc2ccccc2)Cc2ccc(N3CCOCC3)nc21 (stereo unspecified),16µM*
CCCCCCCSc1nc2c(c(=O)[nH]c(=O)n2C)n1CCC,i
CCCCN(C)CCC(=O)Nc1cccc(Cl)c1,i
COc1cc2c(cc1OC)C(C[C@H]1CN(C(=O)c3ccco3)CC[C@H]1CC(=O)O)=NCC2,28µM*
O=c1cc(N2CCOCC2)oc2c(-c3ccccc3)nccc12,32µM*
COc1ccc(OC)c(-c2cc(-c3cccs3)nc3c(C)noc23)c1,40µM*
COc1cccc(-c2cc3c(=O)n(CCNC(=O)COc4ccc(F)cc4)ccn3n2)c1,i
COc1cc(F)ccc1-c1cc2c(nc1OC)nc(CC1CC1)n2C,35µM*
COc1ccc(-c2noc([C@@H]3CCCN3Cc3ccc(S(C)(=O)=O)cc3)n2)cn1,i
CC(C)c1ccc(Nc2c(-c3ccc(N(C)C)cc3)nc3cnccn23)cc1,i
COCCNC(=O)c1cnc2c(c1)N(Cc1ccccc1)CCC2,35µM*
CC(C)C(=O)N1CCCCCCNC(=O)[C@@H]2C[C@@H](C(=O)N3CCN(c4ccccn4)CC3)C[C@@H]21,25µM*
Cc1ccc2[nH]c(-c3ccccc3)c(-c3ccccc3)c2c1,i
COc1ccccc1-c1[nH]nc2ncc(C(=O)NCC3CC3)nc12,32µM*
SMILES,KDM5B inhibitor
O=C(Nc1ccc(C2(C(=O)O)CCC2)cc1)C1CC1,i
O=C(Cc1c[nH]c2ccccc12)N1CCc2c(nc(-c3ccc(F)cc3)[nH]c2=O)C1,i
COc1ccccc1NC(=O)NOCc1ccccc1,i
O=C(NCCc1ccccn1)C1CC(=O)N(c2n[nH]c3ccccc23)C1 (stereo unspecified),i
Cc1ccc(NS(=O)(=O)c2ccc(C(=O)O)cc2)c(Cl)c1,i
CCCNC(=O)c1c(C)nn(-c2cccc(C)c2)c1-n1cccc1,i
CCc1ccc(NC(=O)c2nn(-c3ccc(F)cc3)c(=O)cc2OC)cc1,i
CCOC(=O)C1CCN(Cc2ccccc2OCC(O)CN(C)C2CCCCC2)CC1 (stereo unspecified),i
CCn1cc(-c2cc3c(cn2)CN(Cc2ccncc2)CCN3)cn1,32µM*
O=S(=O)(c1ccc(Cl)cc1)c1nnn2c1nc(N1CCOCC1)c1ccccc12,i
O=C(NCCc1ccc(F)cc1)c1cc2cc(F)ccc2[nH]1,i
Cn1nnnc1-c1cccc(NS(=O)(=O)c2cc(C(F)(F)F)ccc2Cl)c1,i
Cc1cc(C)n(-c2nc(-c3ccccc3)cc(=O)n2CC(=O)Nc2cccc(C)c2C)n1,i
COc1cccc(C2NC(=O)NC(C)=C2C(=O)c2ccc(Cl)cc2)c1 (stereo unspecified),i
Cc1oc(-c2ccccc2)nc1CN1CCCC(C(=O)NCCc2noc(-c3ccccc3)n2)C1 (stereo unspecified),i
Clc1ccc(-c2nnc(NCCN3CCCC3)c3ccccc23)cc1,i
O=C(O)c1cc(-c2ccccc2F)no1,i
Cc1c(CC(=O)Nc2nc3ccccc3[nH]2)c(=O)oc2cc(O)ccc12,i
COc1ccccc1-c1nnc2n1C(C(=O)NCCc1ccc(Cl)cc1)CC2 (stereo unspecified),i
Cc1noc(-c2ccc3c(c2)OCO3)c1C(=O)NCCCCc1ccccc1,28µM*
COc1ccc(/C=C(/C#N)c2ccc(Cl)cc2)c(OC)c1C,i
CC(C)c1ccc(CC(=O)N2CCCc3ncc(C(=O)NCCOc4ccccc4)cc32)cc1,i
C=CCNS(=O)(=O)c1cccs1,i

# Bioassay records: PubChem, National Center for Advancing Translational Sciences (NCATS)
